Laboratory results taken from PubChem BioAssay AID2766 (Sanford-Burnham Center for Chemical Genomics, 2010).
This is one part of the list. Unmarked numbers belong to inactive results. Rule as the data show it: active = inhibition above about 50%; inactive = the rest.

Target: Apelin receptor (Homo sapiens) (UniProt P35414)
Test: apelin receptor inhibitors, beta-arrestin readout – cell-based, luminescence, single concentration, uHTS hits, confirmation (AID 2766)
Settings: APJ beta-arrestin recruitment, antagonist mode, at 20 µM, hits give high values

Sequence of Apelin receptor (Homo sapiens) (P35414 whole entry, looked up): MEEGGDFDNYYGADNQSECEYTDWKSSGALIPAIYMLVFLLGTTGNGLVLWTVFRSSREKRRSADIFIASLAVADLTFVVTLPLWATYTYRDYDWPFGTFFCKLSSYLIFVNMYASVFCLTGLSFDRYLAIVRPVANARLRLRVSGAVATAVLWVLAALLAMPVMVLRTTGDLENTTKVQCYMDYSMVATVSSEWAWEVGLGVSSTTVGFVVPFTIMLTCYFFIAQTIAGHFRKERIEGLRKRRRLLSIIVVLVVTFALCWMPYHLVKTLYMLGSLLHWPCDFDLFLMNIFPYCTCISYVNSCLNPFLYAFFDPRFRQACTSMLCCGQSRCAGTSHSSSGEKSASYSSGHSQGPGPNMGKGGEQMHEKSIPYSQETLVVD

Compound: CCOC(=O)c1c(N)n(Cc2ccccc2)c2nc3ccccc3nc12
- inhibition: 35%
